# From PubChem BioAssay (NCATS)
# A number with no mark means an inactive call. Calls follow the shape of the dose curve; as a rule, active = well fitted curve in the direction sought with a large enough effect; inconclusive = small, poorly fitted or top-dose-only effect, or another doubt; inactive = no such curve, though single readings can be large or run the other way. Residues, ends and D or L forms follow the SMILES beside them. *: point of attachment. Cbz = O=C(OCc1ccccc1)*
# Target: Methanococcus maripaludis chaperonin (MmCpn) (UniProt Q6LX38)
# Sequence (Q6LX38 1-543): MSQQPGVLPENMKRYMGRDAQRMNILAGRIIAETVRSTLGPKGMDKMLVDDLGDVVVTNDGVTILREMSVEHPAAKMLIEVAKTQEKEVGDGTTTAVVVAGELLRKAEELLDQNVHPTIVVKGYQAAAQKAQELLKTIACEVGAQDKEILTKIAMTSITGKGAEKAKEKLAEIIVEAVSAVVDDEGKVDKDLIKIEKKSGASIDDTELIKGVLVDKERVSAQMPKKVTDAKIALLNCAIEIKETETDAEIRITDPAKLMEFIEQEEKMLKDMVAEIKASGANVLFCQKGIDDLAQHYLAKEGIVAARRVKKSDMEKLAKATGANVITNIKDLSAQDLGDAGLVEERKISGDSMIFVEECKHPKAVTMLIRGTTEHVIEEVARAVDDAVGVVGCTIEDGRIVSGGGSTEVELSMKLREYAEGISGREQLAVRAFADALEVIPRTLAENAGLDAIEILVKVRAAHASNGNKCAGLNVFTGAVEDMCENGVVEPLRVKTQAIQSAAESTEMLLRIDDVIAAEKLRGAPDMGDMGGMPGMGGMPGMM
# Assay: High-Throughput Screening for Modulators of Cytosolic Chaperonin Activity: MmCpn Primary Screen (AID 488978); also: 0% is about no effect
# Conditions: Purified MmCpn ATPase activity, ADP HTRF detection, 10 min; series mostly up to 76.9 µM; activity change, negative = inhibition: at the top concentration
# Excerpt: Chaperonins are key components of the cellular chaperone machinery. These large complexes consist of two stacked 7-9 membered rings, each containing a central cavity. Substrates are folded within the cavity in an ATP-dependent manner. TRiC is a complex of eight different, essential proteins. As each of the genes encoding the eight subunits is essential for cell viability and no protocol has been developed to overexpress this enzyme to high levels, several groups have turned to the archaeal homolog of TRiC from Methanococcus maripaludis (MmCpn) as a model system for the study of the type II chaperonin family.
# MmCpn was kindly provided by the laboratory of Judith Frydman.
# 1. Dispense 1.5 ul enzyme of either TriC at 100 nM or MmCpn at 50 nM final concentration.
# 2. Transfer 23 nl of compound to plate, incubate 5 min at RT.
# 3. 1.5 ul ATP at 30 uM at final concentration dispensed into plate.
# 4. Incubate for 10 minutes at 37C (MmCPN), 30C (TriC).
# 5. 3 ul of the Cisbio ADP Transcreener HTRF detection reagent prepared according to protocol dispensed into plate.
# 6. Incubate for 5 minutes.
# 7. Read using EnVision plate reader at Excitation = 320nm and Emission = 590nm, 665nm
row,SMILES,"activity change, negative = inhibition [%]"
1,CN(C)S(=O)(=O)c1ccc2c(c1)/C(=C/c1cc3c([nH]1)CCCC3)C(=O)N2,-3.85
2,N=C(N)SCCN,1.67
3,O=C(N[C@@H](Cc1ccccc1)C(=O)CCl)OCc1ccccc1,0.0525
4,COc1cccc(OC)c1OCCNCC1CSc2ccccc2O1 (stereo not given),0.876
5,CCCn1c(=O)c2[nH]c(-c3ccc(S(=O)(=O)O)cc3)nc2n(CCC)c1=O,-8.56
6,CCCCCCCC/C=C\CCCCCCCC(=O)NCCc1ccc(O)c(O)c1,-2.49
7,CCCCCCCCCCCCCCC[C@H](O)[C@H](N)CO,1.85
8,c1ccc(CN2CCC3(CCCc4ccccc43)CC2)cc1,1.34
9,N=C(N)c1ccc(OCCCCCOc2ccc(C(=N)N)cc2)cc1 (tested in a mixture with another compound),0.468
10,C[C@](Cc1ccc(O)c(O)c1)(NN)C(=O)O,0.289
11,CCCCC[C@H](CC(=O)NO)C(=O)N[C@H](C(=O)N1CCC[C@H]1CO)C(C)C,-6.37
12,Cc1nc(N=Nc2ccc(S(=O)(=O)O)cc2S(=O)(=O)O)c(COP(=O)(O)O)c(C=O)c1O,-4.19
13,O=c1[nH]c(=S)[nH]c(-c2ccccc2)c1Cc1c(O)ccc2ccccc12,1.01
14,N[C@H](C(=O)O)[C@H](O)C(=O)O,-0.338
15,CC(C)(C)NCC(O)COc1cccc2[nH]c(=O)[nH]c12 (stereo not given),0.153
16,CN(C)CCCc1cc(C(=O)Nc2ccc(-c3ccncc3)cc2)ccc1O,-0.363
17,CC(C)C[C@H](NC(=O)[C@H](O)[C@H](N)Cc1ccccc1)C(=O)O,-2.92
18,CSC(=N)N,8.88
19,O=c1cc(-c2ccccc2F)[nH]c2cc3c(cc12)OCO3,-1.02
20,CC[N+](CC)(CC)CC(=O)Nc1c(C)cccc1C,1.99

row,SMILES,"activity change, negative = inhibition [%]"
1,Cc1ccc([N+](=O)[O-])cc1S(=O)(=O)N(C)C,-0.227
2,NC[C@@H]1O[C@H](c2ccccc2)Cc2c1ccc(O)c2O,0.647
3,Nc1nc2[nH]c(=O)cnc2c(=O)[nH]1,-2.4
4,CC(C)[C@H](NC(=O)OCc1ccccc1)C(=O)N[C@H](C=O)Cc1ccccc1 (Cbz-Val-Phe-aldehyde),-2.86
5,CN1CC(O)C(O)C(O)C1CO (stereo not given),0.567
6,CN1CCN(c2nc3cc(C(F)(F)F)ccc3n3cccc23)CC1,-3.46
7,NC1(C(=O)O)CCc2cc(C(=O)O)ccc21 (stereo not given),-0.17
8,O=c1[nH]c(=O)c2nc3ccccc3nc2[nH]1,-2.55
9,CC(N)=NCCCC[C@@H](N)C(=O)O,-1.7
10,c1ccc(C(NCCNC(c2ccccc2)c2ccccc2)c2ccccc2)cc1,-4.72
11,Brc1c(Br)c(Br)c2[nH]cnc2c1Br,0.0159
12,NC(=O)c1cc[n+](CC2=C(C(=O)O)N3C(=O)[C@@H](NC(=O)[C@@H](c4ccccc4)S(=O)(=O)[O-])[C@H]3SC2)cc1,-0.765
13,N=C(N)c1ccccc1,0.817
14,CC(/C=C/c1cccc(Oc2ccc(F)cc2)c1)N(O)C(N)=O (stereo not given),1.76
15,CSC(N)=NCCC[C@H](N)C(=O)O,1.84
16,COc1ccc(-c2cc3ncc(C)n3c(Nc3ncccc3C(N)=O)n2)cc1OC,1.46
17,CCCc1c(OCCCOc2ccc(OCC(=O)O)cc2)ccc(C(C)=O)c1O,1.85
18,CNC(=O)c1cc2c(cn1)[nH]c1ccccc12,-3.81
19,O=C(O)/C=C/c1ccc(O)c(O)c1,-0.433
20,N=C(N)c1ccc(N)cc1,-0.229
